Bioassay records: PubChem, National Center for Advancing Translational Sciences (NCATS)
D2 ag-1: Beta-Arrestin HTS for Positive Allosteric Modulators of the Human D2 Dopamine Receptor: Agonists; DiscoveRx PathHunter D2 beta-arrestin, luminescence, 90 min; 100% = 57 uM dopamine signal; activation, % (concentration not given with the values); hit rate 0.084% among 360,000; in the data active = activation above about 40%
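Agonist mode: compounds alone added to overnight-plated D2 PathHunter cells for 90 min at 37 C, with 57 uM final dopamine (EC100) defining full response. Beta-arrestin recruitment detected by chemiluminescent reagent, read after 1 h at ambient temperature.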
D2 ag-2: HTS Assay for Allosteric Agonists of the Human D2 Dopamine Receptor: Primary Screen for Agonists | hit rate 0.53% among 340,000 | D(2) dopamine receptor (Homo sapiens), P14416 | HEK293 T-REx D2 cells, calcium flux agonist mode | AID 485358, 2010 | activation, % at 2 µM;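 active = activation over 3 SD above normal in the single-dose calcium agonist read, cut at about 30% in these data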; note: 0% is about no effect
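HEK293 Trex D2 cells, tetracycline-induced, o/n 30 C 5% CO2; no-wash Ca dye, RT 30–90 min; 10-cycle baseline, 23 nl cpd added, kinetic Ca read 180 s; agonist hits = positive Ca response.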
D2 PAM-1: HTS Assay for Positive Allosteric Modulators of the Human D2 Dopamine Receptor: Primary Screen for Potentiators; D(2) dopamine receptor (Homo sapiens), P14416; AID 485347, 2010; hit rate 0.34% among 340,000; potentiation, % at 10 µM; HEK293 T-REx D2, calcium flux, EC20 dopamine potentiation;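 active = potentiation over 3 SD above the plate norm, cut at about 30% in these data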; note: 0% is about no effect
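Using a no-wash calcium dye in inducible, force-coupled HEK293 Trex cells expressing D2, we tracked fluorescence each second for 180 s after compound, then for 180 s after EC20 dopamine to detect augmented signalling.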
D2 antag: HTS Assay for Allosteric Antagonists of the Human D2 Dopamine Receptor: Primary Screen for Antagonists; AID 485344, 2010; HEK293 TREx D2 cells, calcium flux, dopamine EC80; inhibition, % at 10 µM; hit rate 2% among 340,000; D(2) dopamine receptor (Homo sapiens), P14416; in the data active = inhibition above about 30%; inactive = below that, where a call was filed; note: 0% is about no effect
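Dopamine at EC80 is the agonist stimulus; test compounds precede it by 180 s. Calcium flux read kinetically in a force-coupled, inducible HEK293 T-REx D2 cell line.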
D2 PAM-2: Beta-Arrestin HTS for Positive Allosteric Modulators of the Human D2 Dopamine Receptor: Potentiators; DiscoveRx D2 beta-arrestin cells, luminescence, 90 min; 100% = 57 uM dopamine signal; D(2) dopamine receptor (Homo sapiens), P14416; AID 624464, 2012; potentiation, % (concentration not given with the values); hit rate 0.23% among 360,000; in the data active = potentiation above about 50%
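PathHunter D2 cells, attached overnight at 37 deg C, received compound in DMSO plus dopamine at EC20 (50 nM final) for 90 min at 37 deg C. Beta-arrestin recruitment was read as luminescence after 1 h with detection reagent at ambient temperature.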
D3 arrestin ag: qHTS of D3 Dopamine Receptor Agonist: D3 Dopamine Receptor B-arrestin Agonist Confirmatory Assay; shares compounds with D2 ag-2; DiscoveRx D3 beta-arrestin cells, luminescence, 90 min; hit rate 4% among 2,300; Potency, µM (titrated, usually from 76.9 µM), inactives show top-dose activation, most hits filed as activators; AID 720506, 2013;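 note: potency is the fitted concentration of half-maximal effect; 100% = dopamine control response; nearly all actives have a fitted effect of over 70% in size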
Target sequence (P35462 whole entry, looked up): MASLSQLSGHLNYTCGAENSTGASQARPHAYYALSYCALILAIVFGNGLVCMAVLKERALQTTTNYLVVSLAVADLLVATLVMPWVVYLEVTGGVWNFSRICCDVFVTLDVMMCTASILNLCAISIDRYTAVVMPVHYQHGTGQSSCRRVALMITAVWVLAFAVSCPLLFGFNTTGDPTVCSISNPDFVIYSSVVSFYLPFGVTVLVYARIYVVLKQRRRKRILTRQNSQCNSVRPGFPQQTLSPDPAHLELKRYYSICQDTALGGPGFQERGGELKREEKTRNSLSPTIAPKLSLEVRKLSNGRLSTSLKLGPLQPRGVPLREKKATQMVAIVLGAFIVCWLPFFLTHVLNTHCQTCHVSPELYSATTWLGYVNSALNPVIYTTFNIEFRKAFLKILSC
D2 ag-3: qHTS of D3 Dopamine Receptor Agonist: D2 Dopamine Receptor B-arrestin Agonist Counterscreen; shares compounds with D2 ag-2; DiscoveRx PathHunter D2 beta-arrestin, luminescence, 90 min; response scale: percent relative to full dopamine signal; Potency, µM (titrated, usually from 76.9 µM), without a hit: at the highest dose activation, actives largely listed as activators; hit rate 5.9% among 2,300; AID 720507, 2013; note: potency is the fitted concentration of half-maximal effect; % of control where 0% means no effect; nearly all actives have a fitted effect of over 70% in size
An asterisk follows results filed as active; ? = inconclusive; nt = no result shown. The list is not random: actives were taken first. Their share in the collection is about 2.4%. Unless noted, calls come from the whole dose curve; as a rule, active = well fitted activation curve with a large enough effect; inconclusive = small, poorly fitted or top-dose-only effect; inactive = flat fitted curve, though single readings scatter.

SMILES	D2 ag-1	D2 ag-2	D2 PAM-1	D2 antag	D2 PAM-2	D3 arrestin ag	D2 ag-3
COc1ccccc1N1CCN(CC(=O)Nc2ccc(C)c(F)c2)CC1	-4	-1	0	-8	-37	nt	nt
O=C(Cc1cccs1)Nc1ccc(S(=O)(=O)N2CCCCC2)cc1	-2	-1	16	-14	24	nt	nt
c1ccc(Cn2nnc3ccccc32)cc1	-1	0	7	1	-1	nt	nt
CCOC(=O)c1ccc(NC(=O)CSc2nnc(Cn3c(=O)sc4ccccc43)n2C)cc1	-4	nt	nt	nt	-3	nt	nt
O=C(NCCN1CCN(c2ccccc2)CC1)c1cccc(Br)c1	8	89*	-33	78*	-2	25%	20%
Cc1ccc(C(C)C)c(OCc2n[nH]c(=S)o2)c1	2	0	14	-6	-7	nt	nt
COc1cc(/C=C/C(=O)OCC(=O)Nc2cc(C)c(C)cc2[N+](=O)[O-])ccc1O	0	-1	9	22	-8	-4%	-2%
O=c1c2ccccc2oc2nc(-c3ccco3)n(CCc3ccccc3)c(=O)c12	nt	-1	3	-5	nt	nt	nt
COc1ccc(CC(=O)Nc2ccc(S(=O)(=O)NC(C)C)cc2)cc1	3	nt	nt	nt	-4	22%	11%
CC1(C)CC(=O)C2=C(C1)N1C(=C(C#N)C2c2ccc(Cl)cc2)N=C(N)c2ccccc21 (configuration not stated)	-3	-2	-3	-12	-7	nt	nt
O=C1CCN(CCc2ccccc2)CCN1[C@H](CSc1ccccc1)Cc1ccccc1	-2	0	-5	-6	-27	nt	nt
O=C(Nc1nncs1)c1cc(-c2ccncc2)nc2ccc(Cl)cc12	-5	1	1	-7	10	nt	nt
CCC(c1nnc(SCc2nc3ccccc3s2)n1Cc1ccccc1)N(C)C (configuration not stated)	0	0	-9	0	-18	nt	nt
O=Cc1ccc(-c2ccc(Cl)cc2Cl)[nH]1	4	1	-9	8	-14	nt	nt
O=C(CC(c1ccccc1)c1cc(Br)ccc1O)NCCCN1CCOCC1 (configuration not stated)	-5	0	-6	-2	-7	nt	nt
CC1CCCCN1CCCNC(=O)c1cc(Br)c(Br)[nH]1 (configuration not stated)	-1	0	-13	-5	-8	nt	nt
CCN(CCNC(=O)c1ccc(CSc2nc3ccncc3[nH]2)cc1)c1ccccc1	0	nt	nt	nt	-6	nt	nt
COCCCNC(=O)/C=C/c1ccc(Cl)cc1Cl	-1	0	-2	3	-29	nt	nt
COc1ccc([N+](=O)[O-])cc1NC(=O)C(C)OC(=O)CN1C(=O)C2CC=CCC2C1=O (configuration not stated)	-1	0	-11	-11	-2	nt	nt
OC(COc1ccc2c(c1)OCO2)CN1CCN(c2ccccc2)CC1 (configuration not stated)	?	71*	-32	82*	-14	?	?
O=C(O)CCn1c(SCc2ccccc2)nc2ccccc21	-1	0	-5	-1	-12	nt	nt
